# Test results from PubChem BioAssay (EPA / NIEHS).
# Records with an inconclusive call do not appear. The source made the active and inactive calls. The calls were made as follows, unless noted: active = hit-call score of the fitted dose curve at least 0.9, where 1 is the maximum; inactive = score below 0.9.
# Target: Nuclear receptor subfamily 4 group A member 2 (Homo sapiens) (UniProt P43354)
# Assay: ATG_NURR1_TRANS: Attagene TRANS-FACTORIAL HepG2 Assay for human Nuclear Receptor Related Protein 1 (NURR1) (AID 2282985; active = hit-call score of the fitted dose curve at least 0.9, where 1 is the maximum)
# Conditions: HepG2 Attagene TRANS reporter, mRNA readout
# How it was run: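 After 24 h chemical dosing, total RNA from transiently transfected HepG2 cells was reverse-transcribed and reporter cDNA PCR-amplified, FAM-labelled and analysed by capillary electrophoresis. Activity fitted in positive direction, DMSO as negative control.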
# Sequence of Nuclear receptor subfamily 4 group A member 2 (Homo sapiens) (P43354 whole entry, looked up): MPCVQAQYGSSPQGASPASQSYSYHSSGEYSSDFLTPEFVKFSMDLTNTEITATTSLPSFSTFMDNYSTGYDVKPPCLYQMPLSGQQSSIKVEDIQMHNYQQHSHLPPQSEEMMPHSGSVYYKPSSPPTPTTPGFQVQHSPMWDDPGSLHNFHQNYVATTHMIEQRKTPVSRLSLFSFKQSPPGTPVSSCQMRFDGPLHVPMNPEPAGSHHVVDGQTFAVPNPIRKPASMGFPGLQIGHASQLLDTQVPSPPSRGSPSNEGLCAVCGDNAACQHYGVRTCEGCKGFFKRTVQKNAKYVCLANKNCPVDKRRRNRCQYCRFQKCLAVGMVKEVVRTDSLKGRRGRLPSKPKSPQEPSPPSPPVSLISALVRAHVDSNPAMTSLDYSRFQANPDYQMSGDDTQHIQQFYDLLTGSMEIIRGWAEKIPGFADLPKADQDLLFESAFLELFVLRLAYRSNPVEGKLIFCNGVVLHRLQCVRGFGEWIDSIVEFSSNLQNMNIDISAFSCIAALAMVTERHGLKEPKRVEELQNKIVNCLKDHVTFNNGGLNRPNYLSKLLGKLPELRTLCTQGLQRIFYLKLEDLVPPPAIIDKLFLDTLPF
SMILES,outcome,AC50
NC(O)(C(F)(F)F)C(F)(F)F,inactive,
O=C(Cl)C(F)(F)C(F)(F)C(F)(F)C(F)(F)C(F)(F)C(F)(F)C(F)(F)F,,38.9 µM (active)
O=C(F)C1(F)C(F)(F)C(F)(F)C(F)(F)C(F)(F)C1(F)F,inactive,
CCCCOC(=O)[C@H](C)O,inactive,
Cc1ccc(S(=O)(=O)C(I)I)cc1,inactive,
C#CC(O)CCC (centres undefined),inactive,
CC(C)(C)c1cc(CCC(=O)OCC(COC(=O)CCc2cc(C(C)(C)C)c(O)c(C(C)(C)C)c2)(COC(=O)CCc2cc(C(C)(C)C)c(O)c(C(C)(C)C)c2)COC(=O)CCc2cc(C(C)(C)C)c(O)c(C(C)(C)C)c2)cc(C(C)(C)C)c1O,inactive,
CC(C)Nc1ccc(NC(C)C)c2c1C(=O)c1ccccc1C2=O,inactive,
COC(F)(C(F)F)C(F)(F)F (centres undefined),inactive,
O=C(c1ccccc1)c1ccc(Cl)cc1,inactive,
N#Cc1ccccc1O,inactive,

# Target: Transcriptional activator Myb (Homo sapiens) (UniProt P10242)
# Sequence (P10242 whole entry, looked up): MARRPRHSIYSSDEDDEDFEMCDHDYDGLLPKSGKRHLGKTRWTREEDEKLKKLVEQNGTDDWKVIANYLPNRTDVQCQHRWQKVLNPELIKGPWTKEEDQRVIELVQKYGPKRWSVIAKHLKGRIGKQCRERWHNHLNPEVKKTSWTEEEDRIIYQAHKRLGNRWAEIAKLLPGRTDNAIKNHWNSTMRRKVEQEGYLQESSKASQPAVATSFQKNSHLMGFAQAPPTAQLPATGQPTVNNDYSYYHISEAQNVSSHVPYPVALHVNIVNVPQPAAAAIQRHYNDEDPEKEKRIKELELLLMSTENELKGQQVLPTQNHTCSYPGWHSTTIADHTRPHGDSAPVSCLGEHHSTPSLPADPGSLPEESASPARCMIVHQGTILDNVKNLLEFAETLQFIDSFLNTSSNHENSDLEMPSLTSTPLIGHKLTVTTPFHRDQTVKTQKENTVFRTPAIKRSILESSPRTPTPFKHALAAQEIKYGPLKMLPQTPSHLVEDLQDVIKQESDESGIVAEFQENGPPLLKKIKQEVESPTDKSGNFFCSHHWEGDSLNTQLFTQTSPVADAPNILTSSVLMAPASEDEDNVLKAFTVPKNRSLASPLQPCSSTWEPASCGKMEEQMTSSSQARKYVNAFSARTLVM
# Assay: ATG_Myb_CIS: Attagene CIS-FACTORIAL HepG2 Assay for human Myeloblastosis (Myb) Proto-Oncogene Transcription Factor (AID 2282986)
# Conditions: HepG2 Attagene CIS-FACTORIAL Myb reporter transcription; actives raise or lower the signal
# How it was run: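 After 24 h of compound dosing, total RNA from transfected HepG2 cells is reverse-transcribed and the reporter sequences amplified, labeled and separated by capillary electrophoresis. Values come from bidirectional fitting against DMSO.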
SMILES,outcome,AC50
Brc1ccccn1,inactive,
O=C1OC(=O)c2ccc3c4c(ccc1c24)C(=O)OC3=O,inactive,
NCC(F)(F)C(F)(F)C(F)(F)C(F)(F)C(F)(F)C(F)(F)F,inactive,
CC(C)(C)C(=O)C1C(=O)c2ccccc2C1=O,inactive,
O=C1c2c(O)ccc(Nc3ccc(CCO)cc3)c2C(=O)c2c([N+](=O)[O-])ccc(O)c21,inactive,
CC(C)OC=O,inactive,
O=S(=O)(Cl)C(F)(F)C(F)(F)C(F)(F)C(F)(F)C(F)(F)C(F)(F)C(F)(F)C(F)(F)F,inactive,
CC1=CCC(=O)O1,inactive,
CC(O)C#CC(C)O (centres undefined),inactive,
NC(=O)C(F)(F)C(F)(F)C(F)(F)C(F)(F)C(N)=O,inactive,
CC(C)OC(=O)COc1ccc(Cl)cc1Cl,inactive,
CCn1c2ccccc2c2ccccc21,inactive,
OCC(F)(F)C(F)(F)C(F)(F)CO,inactive,
CCN(CCO)S(=O)(=O)C(F)(F)C(F)(F)C(F)(F)C(F)(F)C(F)(F)C(F)(F)C(F)(F)C(F)(F)F,inactive,
NC(=O)C(F)(F)C(F)(F)C(F)(F)C(F)F,inactive,
O=C=Nc1cccc2c(N=C=O)cccc12,inactive,
CC1=CC2C3C=CC(C3)C2C1C (centres undefined),inactive,
O=C1C=CC(=O)N1c1ccccc1,inactive,
O=C=NCc1cccc(CN=C=O)c1,inactive,

SMILES,outcome,AC50
O=C(O)C(F)(F)OC(F)(F)C(F)(F)OC(F)(F)C(F)(F)OC(F)(F)F,inactive,
NC(O)(C(F)(F)F)C(F)(F)F,inactive,
O=C(Cl)C(F)(F)C(F)(F)C(F)(F)C(F)(F)C(F)(F)C(F)(F)C(F)(F)F,inactive,
O=C(F)C1(F)C(F)(F)C(F)(F)C(F)(F)C(F)(F)C1(F)F,inactive,
CCN(CC)c1ccc(C=O)cc1,inactive,
CCCCOC(=O)[C@H](C)O,inactive,
COCCC(=O)OC,inactive,
Cc1ccc(S(=O)(=O)C(I)I)cc1,,17.4 µM (active)
C#CC(O)CCC (centres undefined),inactive,
O=C(O)C(F)(F)C(F)(F)C(F)(F)C(=O)O,inactive,
CC(C)(C)c1cc(CCC(=O)OCC(COC(=O)CCc2cc(C(C)(C)C)c(O)c(C(C)(C)C)c2)(COC(=O)CCc2cc(C(C)(C)C)c(O)c(C(C)(C)C)c2)COC(=O)CCc2cc(C(C)(C)C)c(O)c(C(C)(C)C)c2)cc(C(C)(C)C)c1O,inactive,
CC(C)Nc1ccc(NC(C)C)c2c1C(=O)c1ccccc1C2=O,inactive,
CN(N=O)C(=O)N[C@@H]1[C@@H](O)[C@H](O)[C@@H](CO)O[C@@H]1O,inactive,
OCCCCC(F)(F)C(F)(F)C(F)(F)C(F)(F)F,inactive,
COC(F)(C(F)F)C(F)(F)F (centres undefined),inactive,
N#CCCOCCC#N,inactive,
O=C(c1ccccc1)c1ccc(Cl)cc1,inactive,
Nc1cccnc1N,inactive,
N#Cc1ccccc1O,inactive,
